Results published in PubChem BioAssay (NCI).
This is part of a sample that, as a whole, favours compounds with a hit. Of some 83,000 tested, about 20% had one in any assay.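 The endpoint reported here, percent growth, reads 100 for growth as untreated, 0 for no net growth and -100 for all cells dead.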 Unmarked numbers belong to inactive results. Activity calls are given as the source filed them. The calls were made as follows: active = growth percent below 10; inactive = the rest.

System: SW-620 colon
Assay: NCI-60 one-dose screen, 48 h (100 = growth as untreated, 0 = no growth, -100 = all killed)
Settings: 10 µM

| SMILES | growth |
| --- | --- |
| COc1cc(/C=C/c2cc(/C=C/c3ccc(O)c(OC)c3)[nH]c(=O)n2)ccc1O | 43.6% |
| O=C1CSC(=S)N1/N=C/c1ccc(Cl)s1 | 108% |
| COc1ccc(-c2onc(N)c2-c2cc(OC)c3c(c2)OCO3)cc1 | 16.8% |
| COc1cc(/C=C/c2cc(/C=C/c3ccc(O)c(OC)c3)n(C(=O)Nc3ccc(C)cc3)n2)ccc1O | 8.12% (active) |
| COc1cc(NC(=O)Nc2cnc(Nc3ccc(N4CCOCC4)cc3)nc2Oc2cccc(OC)c2)cc(OC)c1 | 72.6% |
| CC(=O)N[C@H](C(=O)N[C@@H](CCCNC(=N)N)C(=O)N[C@@H](CCCCN)C(=O)N[C@@H](CCCNC(=N)N)C(=O)NC(C(=O)N[C@@H](CC(C)C)C(=O)N[C@@H](CCCNC(=N)N)C(=O)N[C@@]1(C)CCC/C=C\CCC[C@@](C)(C(=O)N[C@@H](CCCNC(=N)N)C(=O)N[C@@H](CCC(=O)O)C(=O)N[C@@H](CC(C)C)C(=O)N[C@H](C(=O)N[C@@H](CCC(=O)O)C(N)=O)C(C)C)NC(=O)[C@H](CCC(N)=O)NC(=O)[C@H](CC(C)C)NC(=O)[C@H](CC(C)C)NC1=O)[C@@H](C)O)C(C)C (some centres not stated) | 22.4% |
| Oc1ccc(/C=N/N=C2c3ccccc3-c3ccccc32)c(O)c1 | 75.4% |
| C[C@@H](C[C@H](CCO)c1ccccc1)c1ccc2ccccc2c1 | -26.5% (active) |

System: MCF7 breast
Assay: as above
Settings: 10 µM

| SMILES | growth |
| --- | --- |
| Oc1cccc(-c2nc3sccn3c2-c2ccncn2)c1 | 76.7% |
| CCOC(=O)c1cc(C(=O)c2cc(OC)c(OC)c(OC)c2)n2ccc(-c3cc[n+](CC(=O)c4cc(OC)c(OC)c(OC)c4)cc3)cc12 | -29.3% (active) |
| C[C@H]1[C@H](OC(=O)CCC(=O)O)O[C@@H]2O[C@]3(C)CC[C@H]4[C@H](C)CC[C@@H]1[C@@]24OO3 | 28.4% |
| COc1ccc(C(=O)N/N=C/c2cc(C(F)(F)F)ccc2Cl)cc1 | 60.3% |
| COc1ccc(-c2cc(-c3ccc(Cl)cc3)nc(SCCCC(=O)NO)n2)cc1OC | 1.13% (active) |
| CCC(=O)OC1CCC2C3CCC(=O)OC3C(C)(CCC(=O)O)CC12C (configuration not stated) | 30.9% |
| OCC1OC(n2ccc3c(NO)ncnc32)C(O)C1O (configuration not stated) | -0.414% (active) |
| CC(C)(C)c1ccc(S(=O)(=O)N[C@H]2CC[C@H]3[C@@H]4CCc5cc(O)c([N+](=O)[O-])cc5[C@H]4CC[C@]23C)cc1 | 54.1% |
| COc1cc(-c2nn(-c3cccc(NC(=O)CCNc4ccc(N5CCOCC5)cc4)c3)cc2-c2ccncc2)ccc1Cl | 7.35% (active) |
| COc1cc(-c2nn(-c3cccc(NC(=O)CN4CCOCC4)c3)cc2-c2cccnc2)ccc1Cl | 62.4% |
| O=C(CCCSc1nc(-c2ccccc2)cc(-c2ccc(Cl)cc2)n1)NO | 4.12% (active) |
| CC(C)N(CCOc1cccc(-c2nc3sccn3c2-c2ccnc(S(C)(=O)=O)n2)c1)C(C)C | 54.4% |
| O=C(CCC(C(=O)c1ccccc1)c1ccccc1)c1ccccc1 (configuration not stated) | 72% |
| COc1ccc(-c2csc(NC(=O)c3ccc(Cc4n[nH]c(=O)c5cccnc45)cc3)n2)cc1 | 77.4% |
| COc1cc(-c2nn(-c3cccc(NC(=O)CCN4CCN(Cc5ccccc5)CC4)c3)cc2-c2ccncc2)ccc1Cl | 0.805% (active) |
| COc1cc2cc(Oc3ccc(NC(=O)c4cc(C(F)(F)F)cc(C(F)(F)F)c4)cc3)c(C)nc2cc1OC | 29.5% |
| C[C@]12CCC3c4ccc(O)cc4C[C@@H](CCCCCCCCCS(=O)CCCC(F)(F)C(F)(F)F)C3C1CC[C@@H]2O (some centres not stated) | 15.9% |
| Cc1cc(Cl)ccc1Nc1nc(C(F)(F)F)ccc1C(=O)N/N=C/c1cccc(O)c1 | 29.9% |
| COc1cc(C(=O)/C=C/c2c[nH]c3ccccc23)cc(OC)c1OC | 12.5% |
| CCOC(=O)CC(S(=O)(=O)c1ccccc1)S(=O)(=O)c1ccccc1 | 101% |
| CCNCC(=O)Nc1ccc(C(=O)OCC)cc1 | 99.6% |
| CCCc1cn(CC(=O)Nc2nc3ccccc3s2)nn1 | 100% |
| COc1cc2cc(Oc3ccc(NC(=O)Nc4ccc(Cl)c(C(F)(F)F)c4)cc3)c(C)nc2cc1OC | 2.59% (active) |
| COc1cc(/C=C2\CCCC3=C2NC(N)=NC3c2cc(OC)c(OC)c(OC)c2)cc(OC)c1OC (configuration not stated) | 43% |
